Source: PubChem BioAssay
D3 ag: agonists of human D3 dopamine receptor; D3R DiscoveRx beta-arrestin cells, luminescence, 90 min; AID 652048; max activation, %; 410,000 compounds, 0.58% hits; P35462; in the data active means max activation above about 30%; further: 0% is about no effect
Target sequence (P35462 whole entry, looked up): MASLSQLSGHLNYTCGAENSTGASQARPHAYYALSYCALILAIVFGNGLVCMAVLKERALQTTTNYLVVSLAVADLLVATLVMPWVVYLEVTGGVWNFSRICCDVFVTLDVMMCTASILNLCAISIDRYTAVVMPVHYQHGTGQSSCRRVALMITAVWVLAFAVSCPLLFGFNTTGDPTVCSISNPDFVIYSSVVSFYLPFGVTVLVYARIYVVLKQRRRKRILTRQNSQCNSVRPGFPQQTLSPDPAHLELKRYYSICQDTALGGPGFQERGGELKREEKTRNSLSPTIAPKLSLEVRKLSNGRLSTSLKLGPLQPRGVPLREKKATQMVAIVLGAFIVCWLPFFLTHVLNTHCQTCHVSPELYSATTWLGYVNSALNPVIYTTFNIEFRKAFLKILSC
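Cells at 1500/well, incubated overnight, then treated with pinned compounds (dopamine as control) for 90 min at 37 degrees C. DiscoveRx reagent added for 30 - 60 minutes at room temperature; luminescence read.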
ERG Ets-DNA blk: ERG Ets/DNA interaction inhibition; P11308; fluorescence polarization, His-ERG Ets domain / labelled DNA; Potency, µM (top dose mostly 76.9 µM), without a hit: at the top dose FP activity, negative = inhibition, usual class: inhibitors; 370,000 compounds, 0.028% hits; active means well fitted inhibition curve with a large enough effect in the polarisation, with a control signal flat; inconclusive means small, poorly fitted or top-dose-only effect, or effect the other way, or a change in a side signal; inactive means no such curve, though single readings can be large or run the other way; the % refers to the polarisation;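 further: polarization taken with two DNA probes labelled with fluorescein and Texas red; potency means the concentration at half of the fitted maximal effect; % of control where 0% means no effect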
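His-tagged ERG Ets domain (1 uM in the protein solution; 300mM KCl, 50mM Tris-HCl, 1mM EDTA, 1mM DTT, pH 7.5) received compound, then a probe mix of 5 nM fluorescein-DNA and 100nM Texas-615-DNA. Fluorescence polarization was read for both dyes.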
D1 potentiator: potentiators of human D1 dopamine receptor. HEK293 TREx D1 cells, calcium flux, dopamine EC20 potentiation. AID 504651. P21728. 360,000 compounds, 0.036% hits. potentiation, % at 10 µM; in the data active means potentiation above about 30%; further: 0% is about no effect
D1 agonist: agonists of human D1 dopamine receptor. HEK293 T-REx D1 cells, calcium flux, agonist mode. activation, % at 2 µM. P21728. 360,000 compounds, 1% hits; in the data active means activation above about 30%; further: 0% is about no effect
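Inducible HEK293 T-REx D1 cells, force-coupled to calcium signalling, were plated at 4000 cells/well with tetracycline and held overnight at 30 C. After no-wash calcium dye loading, compound-evoked calcium rise over 180 s flagged agonists.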
D3 antag: blocks the human D3 dopamine receptor | P35462 | D3R cells, DiscoveRx beta-arrestin luminescence, antagonist mode; stronger effect = lower value | max response, negative = inhibition, % | 360,000 compounds, 2.5% hits; in the data active means max response below about -50%; inconclusive means no clear call, values can overlap the other calls; further: on the % scale 0 is the no-effect control and ±100 the full control effect
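Cells plated overnight at 1500 cells/well, then exposed to library compounds with dopamine controls for 90 minutes at 37 degrees C. DiscoveRx reagent added for 30–60 minutes at room temperature; luminescence read, quantitative HTS format.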
D1 antagonist: antagonists of human D1 dopamine receptor. 360,000 compounds, 3.2% hits. AID 504652. activity change, negative = inhibition, % at 10 µM. HEK293 TREx D1 cells, calcium flux, dopamine EC80; stronger effect = lower value; in the data active means activity change below about -30%; further: on the % scale 0 is the no-effect control and ±100 the full control effect
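HEK293 T-REx cells expressing inducible, force-coupled D1 receptor; no-wash Ca dye, 30–90 min RT. Cmpd → 180 s read at 1 Hz → EC80 DA → 180 s read.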
Active calls of the source: *; u = inconclusive; x = not tested or not shown. In the library only some 6.1% were active in any assay of this set; here they are far more common.

SMILES | D3 ag | ERG Ets-DNA blk | D1 potentiator | D1 agonist | D3 antag | D1 antagonist
Cc1nn(C(C)C)c(C)c1CN1CCN(Cc2ccsc2)C(CCO)C1 (stereo not given) | -19 | -7% | -3 | 1 | -30 | -6
CC(=O)C1=C(C)Nc2ncnn2C1c1ccc(F)cc1 (stereo not given) | 3 | -2% | 5 | 0 | -18 | 10
Cc1cc(=O)[nH]c(SCC(=O)Nc2cccc(C(F)(F)F)c2)n1 | -2 | -9% | 0 | 2 | -22 | -32*
CC(C)(C)OC(=O)CNC(=O)c1[nH]cnc1C(=O)Nc1ccc(CNC(=O)OC(C)(C)C)cc1 | 9 | 2% | 8 | 6 | 142 | 2
CCn1c(SCC(=O)Nc2ccccc2-c2ccccc2)nnc1-c1ccoc1C | -9 | -7% | -2 | 0 | 2 | -11
O=C(c1ccc(Cn2cc(Br)cn2)o1)n1cccn1 | -2 | -4% | -4 | 1 | -52* | -14
COc1ccc(-c2noc(CCC(=O)NCCCN3CCC(Cc4ccccc4)CC3)n2)cc1 | -2 | 1% | -10 | 56* | u | -54*
COc1ccc(O)c(C2Nc3ccccc3-n3c(-c4ccccc4)c4c(=O)n(C)c(=O)n(C)c4c32)c1 (stereo not given) | 45* | -3% | -1 | 2 | x | 5
Cc1ccc(C(C(=O)NC2CCCCC2)N(Cc2ccco2)C(=O)Cc2c[nH]c3ccccc23)o1 (stereo not given) | 3 | -7% | -1 | 8 | 22 | 2
CC[C@@]1(C(=O)OC)N[C@H](CN(C)S(=O)(=O)c2ccc(-c3ccccc3)cc2)[C@@H]2C(=O)N(C)C(=O)[C@@H]21 | 9 | 1% | x | x | 42 | x
Fc1ccc(CN2CCN(C(c3ccccc3)c3ccccc3)CC2)cc1 | -23 | 0% | -2 | 4 | -82* | 15
COc1ccc(CNS(=O)(=O)c2cccc(S(=O)(=O)N3CCOCC3)c2)cc1 | 11 | x | 1 | 3 | -93* | 1
CCc1nnc(NC(=O)c2ccc3c(c2)C(=O)N(C(C)(C)C)C3=O)s1 | 38* | 4% | -2 | 1 | -24 | -6
CNC(=O)c1cc(OCC(F)(F)F)ccc1OCC(F)(F)F | -2 | -3% | -2 | -1 | 21 | x
Cc1ccc(NC(=O)c2nc(S(=O)(=O)Cc3ccc(F)cc3)ncc2Cl)cc1C | -23 | 3% | -3 | 4 | x | -37*
O=C(c1cc2cc(F)ccc2[nH]1)N1CCN(Cc2ccc3c(c2)OCO3)CC1 | -13 | -3% | 2 | 1 | -86* | -14
O=C1C=C(c2cccc(OCc3ccccc3)c2)C[C@@H](c2ccc3c(c2)OCO3)C1 | 35* | 16% | 4 | 5 | -11 | x
O=S(=O)(c1ccccc1)N1CCN(Cc2c(O)ccc3ccccc23)CC1 | 6 | 4% | x | x | 4 | x
O=C(O)c1cccc(N2C(=O)c3cccc4cccc(c34)C2=O)c1 | 5 | 14% | -12 | 3 | -24 | 4
CC(C)(C)NC(=O)c1cccc(NC(=O)Cc2cccs2)c1 | 9 | -8% | -8 | 2 | 2 | 12
O=C1OC2(c3ccc(O)cc3Oc3cc(O)ccc32)c2ccccc21 | 30* | x | x | x | x | x
COc1cc(C(=O)NCC(=O)N/N=C/c2cccs2)cc(OC)c1OC | 5 | -13% | -8 | 1 | 3 | 10
C=C(C)CCC(C)N1CCC(n2nccc2NC(=O)CCCc2ccccc2)CC1 (stereo not given) | 5 | -12% | -4 | 4 | -60* | 29
CCCCCN(C(=O)CCC(=O)OCC(=O)c1ccc(C(C)(C)C)cc1)c1c(N)n(CCCC)c(=O)[nH]c1=O | 5 | 4% | 1 | 3 | -15 | -2
Cc1nc(SCC(=O)Nc2cc(C)on2)c2c(=O)n(C)c(=O)n(C)c2n1 | -5 | -3% | -16 | 3 | 12 | -64*
SMILES | D3 ag | ERG Ets-DNA blk | D1 potentiator | D1 agonist | D3 antag | D1 antagonist
CCOC(=O)C1CCCN(Cc2cccc(Cl)c2)C1 (stereo not given) | -57 | -2% | 1 | 1 | -61* | 3
CNC(=O)/C=C1\NC(C)(C)Cc2c1ccc1ccccc21 | 2 | 4% | 1 | 1 | 25 | -4
CCN(CCCNC(=O)c1nn(C)c2c1CS(=O)(=O)c1ccccc1-2)Cc1ccccc1 | -22 | 3% | -1 | 0 | -56* | -22
CCCCN1C(=O)C(CC(=O)NCCCCc2ccccc2)CC(C(=O)N2CCOCC2)=C1C (stereo not given) | 4 | x | x | x | 7 | x
COc1ccc(NC(=S)N2CCC(Cc3ccccc3)CC2)cc1OC | -5 | -21% | -11 | 3 | -13 | -53*
CC(C)Cn1c(C(C)NC(=O)Cc2ccccc2)nc2ccccc21 (stereo not given) | -10 | 13% | -1 | -3 | -11 | -6
Cc1ccc(C(=O)NCCCNc2ccccc2[N+](=O)[O-])cc1 | -29 | 0% | -7 | 1 | -28 | -44*
CCOC(=O)c1c(C)[nH]c(C(=O)N/N=C/c2ccc(Br)cc2)c1C | -3 | -4% | -7 | 3 | -9 | -40*
Cc1ccc(S(=O)(=O)NCc2ccccc2)cc1C(=O)N1CCN(S(=O)(=O)c2ccccc2F)CC1 | 3 | x | x | x | 22 | x
CCN1C(=O)CCCc2ccccc21 | -5 | 13% | -2 | 0 | 22 | 9
CSc1oc(-c2ccccc2)nc1S(=O)(=O)c1ccc(C)cc1 | 13 | 7% | -7 | 4 | 0 | -35*
COc1ccc(NC(=O)CN(C)C(=O)/C=C/c2cn(-c3ccccc3)nc2-c2ccc(C)cc2)cc1 | -2 | 5% | 0 | 3 | -55* | -8
C#CCCC/C(=C\C(=O)N(C)[C@H](C(=O)N(C)[C@H](C(=O)N(C)[C@H](C(=O)N(C)[C@H](C(N)=O)C(C)C)C(C)C)C(C)C)C(C)C)OC | 10 | -1% | x | x | 14 | x
CSCC[C@H](NC(=O)c1cc([N+](=O)[O-])ccc1Cl)c1nc2ccccc2[nH]1 | -2 | -1% | -5 | 0 | -17 | 1
CCCn1c(-c2cccc(Br)c2)nc2ccccc21 | 7 | 0% | -3 | 1 | x | -35*
COC(=O)c1ccccc1NC(=O)Cn1c(=O)cc(C)c2c(C)nn(C)c21 | -8 | -3% | -4 | 11 | x | -20
CCn1c(SCC(=O)N/N=C/C=C\c2ccccc2[N+](=O)[O-])nnc1-c1ccccc1 | -7 | -6% | -1 | -1 | 16 | -57*
